In article PMC4336329 (PLoS ONE, 2015):
Hit rate of the full screen: of about 310,000 compounds, about 14,000 (4.5%) showed an effect of 50% or more. The effect is printed as a negative number. The entries come from a sample that favours strong results as a whole.

These compounds were tested against human ether-à-go-go-related gene (hERG) potassium channel (human, UniProt Q12809) (assay: primary screen, population patch clamp on CHO cells stably expressing hERG; higher = less effect of the substance).
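Note: peak tail current of the secondary pulse compared with the same well before compound.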

Sequence of human ether-à-go-go-related gene (hERG) potassium channel (Q12809 whole entry, looked up): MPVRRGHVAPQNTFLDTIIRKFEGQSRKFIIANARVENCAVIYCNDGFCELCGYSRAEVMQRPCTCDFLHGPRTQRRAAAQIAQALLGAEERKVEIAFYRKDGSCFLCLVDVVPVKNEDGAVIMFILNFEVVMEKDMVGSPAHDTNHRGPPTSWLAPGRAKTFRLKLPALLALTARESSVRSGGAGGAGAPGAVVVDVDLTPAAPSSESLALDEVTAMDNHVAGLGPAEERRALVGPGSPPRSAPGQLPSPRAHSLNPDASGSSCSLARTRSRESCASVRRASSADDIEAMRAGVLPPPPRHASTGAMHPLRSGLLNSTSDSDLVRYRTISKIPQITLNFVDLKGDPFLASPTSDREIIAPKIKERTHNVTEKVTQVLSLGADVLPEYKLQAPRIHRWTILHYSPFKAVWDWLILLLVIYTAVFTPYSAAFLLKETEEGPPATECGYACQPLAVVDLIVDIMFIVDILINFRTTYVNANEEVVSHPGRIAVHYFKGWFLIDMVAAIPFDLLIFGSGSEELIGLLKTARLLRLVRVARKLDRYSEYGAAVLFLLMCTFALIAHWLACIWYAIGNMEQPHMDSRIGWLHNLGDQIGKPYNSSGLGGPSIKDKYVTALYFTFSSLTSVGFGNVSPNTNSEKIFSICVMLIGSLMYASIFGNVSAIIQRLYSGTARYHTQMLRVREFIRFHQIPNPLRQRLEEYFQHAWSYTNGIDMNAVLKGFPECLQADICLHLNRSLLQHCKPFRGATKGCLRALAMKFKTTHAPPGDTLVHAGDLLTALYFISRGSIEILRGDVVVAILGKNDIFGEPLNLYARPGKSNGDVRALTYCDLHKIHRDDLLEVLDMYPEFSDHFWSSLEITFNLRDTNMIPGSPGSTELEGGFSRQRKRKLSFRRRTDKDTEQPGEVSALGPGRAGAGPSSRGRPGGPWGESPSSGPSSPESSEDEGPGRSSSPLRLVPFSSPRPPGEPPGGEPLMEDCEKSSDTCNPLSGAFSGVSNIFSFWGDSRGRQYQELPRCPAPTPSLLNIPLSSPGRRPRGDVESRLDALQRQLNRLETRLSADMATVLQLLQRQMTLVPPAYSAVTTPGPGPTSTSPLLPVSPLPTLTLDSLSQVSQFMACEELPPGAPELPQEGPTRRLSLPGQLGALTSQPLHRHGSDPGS

First: c1ccc(N2CCN(c3nc4cc5c(cc4s3)OCO5)CC2)cc1
Second: CC(C)n1ncc2c(C(=O)N3CCN(c4ccccc4)CC3)cc(-c3ccccc3)nc21
The “hERG current change (%, negative = inhibition) at 10uM” value of the first is lower: -11.2% for the first, 17.2% for the second.

Going from CCC(CC)c1nnc(NC(=O)c2c(-c3ccccc3)noc2C)s1 to CCOC(=O)c1c(C)nsc1NCc1ccccc1, the “hERG current change (%, negative = inhibition) at 10uM” value rises from -9.78% to 5.94%.

First: COc1cnn(-c2cc(Oc3ccc(C)cc3)ncn2)c(=O)c1Cl
Second: COc1ccc(CNc2nnnn2C)cc1
The “hERG current change (%, negative = inhibition) at 10uM” value of the first is lower: 2.74% for the first, 20.9% for the second.

Compared with COc1cccc(C(=O)NCC2(c3ccccc3)CCCC2)c1OC, Cc1c[nH]c2cccc(OCC(CNC(C)(C)C)OC(=O)c3ccccc3)c12.Cl (stereo not drawn) is lower in “hERG current change (%, negative = inhibition) at 10uM” value: 3.79% for the first, 1.02% for the second.

First: COc1ccc(C(=O)N2CCCC2=O)cc1
Second: COc1ccc(N2CN=C3SCC(=O)N3C2)cc1
The “hERG current change (%, negative = inhibition) at 10uM” value of the first is higher: 17% for the first, 11.5% for the second.

Going from Cc1sc(NC(=O)C2=COCCO2)nc1-c1ccc(F)cc1 to CC(C)CC(=O)Nc1ccc(-c2nc3ccccc3c(=O)[nH]2)cc1, the “hERG current change (%, negative = inhibition) at 10uM” value rises from 15.5% to 26.7%.

First: CNC(=S)N/N=C/c1ccc(N2CCOCC2)s1
Second: CCC(=O)Nc1ccc(N2CCOCC2)c(S(=O)(=O)Nc2ccc(Cl)cc2)c1
The “hERG current change (%, negative = inhibition) at 10uM” value of the first is higher: 51.6% for the first, -25.2% for the second.

First: CS(=O)(=O)n1nc(-c2cccnc2)nc1NCc1ccccc1
Second: O=S(=O)(Cc1ccccc1Cl)NCc1ccccc1
The “hERG current change (%, negative = inhibition) at 10uM” value of the first is higher: 43.9% for the first, 7.02% for the second.

Going from Nc1nc(-c2ccccc2)c(-c2ccccc2)s1 to Nc1c(-c2ccccc2)sc2ccc3ccccc3[n+]12.O=S(=O)([O-])c1ccccc1, the “hERG current change (%, negative = inhibition) at 10uM” value falls from -2.18% to -58.3%.

Compared with Cc1nc(Nc2ccc(S(N)(=O)=O)cc2)sc1-c1ccccc1, Cc1ccc(S(=O)(=O)N(C)/N=C/C=C/c2ccccc2)cc1 is lower in “hERG current change (%, negative = inhibition) at 10uM” value: 12.9% for the first, 0.391% for the second.

Compared with Cc1c(NC(=O)CSc2nccn2C)c(=O)n(-c2ccccc2)n1C, Cc1ccc(-c2csc(NC(=O)CSc3nc4ccccc4c(=O)n3CCCN(C)C)n2)cc1 is lower in “hERG current change (%, negative = inhibition) at 10uM” value: 10.9% for the first, -35.2% for the second.

Going from CC(CNC(=O)c1cccs1)c1ccc([N+](=O)[O-])cc1 (stereo not drawn) to COC(=O)Cc1c[nH]c2cccc(OCC(O)CN(Cc3ccc([N+](=O)[O-])cc3)C(C)(C)C)c12.Cl (stereo not drawn), the “hERG current change (%, negative = inhibition) at 10uM” value falls from 4.3% to -4.66%.

Compared with COc1cc(OC)cc(C(=O)N[C@H](C(=O)Nc2ccc(NC(C)=O)cc2)C(C)C)c1, COc1cc(OC)cc(C(=O)NC(C(=O)Nc2ccc3c(c2)CCC3)C(C)C)c1 (stereo not drawn) is lower in “hERG current change (%, negative = inhibition) at 10uM” value: 13% for the first, -1.96% for the second.

Compared with COc1cc(OC)cc(C(=O)N[C@H](C(=O)Nc2cc(C)cc(C)c2)C(C)C)c1, CC(O)C(=O)O.COc1ccc(CN(CC(O)COc2cccc3[nH]cc(C)c23)C(C)(C)C)cc1 (stereo not drawn) is lower in “hERG current change (%, negative = inhibition) at 10uM” value: -54.7% for the first, -60.6% for the second.

First: Cc1cc2oc(=O)cc(C)c2cc1NC(=O)CCC(=O)O
Second: CC(=O)Nc1c(NCC(C)C)c2ccccc2oc1=O
The “hERG current change (%, negative = inhibition) at 10uM” value of the first is lower: 7.75% for the first, 16.7% for the second.

First: Cn1c(CCN2CCN(c3ccccn3)CC2)nc2cc(NC(=O)COc3ccc([N+](=O)[O-])cc3)ccc21
Second: Cn1c(CCN2CCN(c3ccccn3)CC2)nc2cc(NC(=O)COc3ccc(Cl)cc3)ccc21
The “hERG current change (%, negative = inhibition) at 10uM” value of the first is higher: -5.69% for the first, -22.7% for the second.

Compared with CCC(=O)Nc1ccc2c(c1)nc(CCN1CCN(c3ccccn3)CC1)n2C, CCCC(=O)Nc1ccc2c(c1)nc(CCN1CCN(c3ccccn3)CC1)n2C is lower in “hERG current change (%, negative = inhibition) at 10uM” value: -18.3% for the first, -25.5% for the second.

First: Cn1c(CCN2CCN(c3ccccn3)CC2)nc2cc(NC(=O)COc3ccccc3)ccc21
Second: Cc1cccc(OCC(=O)Nc2ccc3c(c2)nc(CCN2CCN(c4ccccn4)CC2)n3C)c1
The “hERG current change (%, negative = inhibition) at 10uM” value of the first is higher: -72.5% for the first, -79.5% for the second.

First: CCCCC(=O)Nc1ccc2c(c1)nc(CCN1CCN(c3ccccn3)CC1)n2C
Second: Cc1cccc(N2CCN(C(=O)Cc3cn(C)c4ccccc34)CC2)c1C
The “hERG current change (%, negative = inhibition) at 10uM” value of the first is lower: -56.5% for the first, -7.32% for the second.

First: O=[N+]([O-])c1cc(-c2nc3nc4ccccc4nc3n2CCc2ccccc2)cc([N+](=O)[O-])c1
Second: Cc1cc(C)nc(SC2c3cccc4cccc(c34)C2NS(=O)(=O)c2ccccc2)n1 (stereo not drawn)
The “hERG current change (%, negative = inhibition) at 10uM” value of the first is higher: 3.97% for the first, -4.8% for the second.

First: CC1CCc2sc(C(=O)NCCCn3ccnc3)cc2C1 (stereo not drawn)
Second: Cc1ccc(NC(=O)N2CCc3ccccc3C2)cc1C
The “hERG current change (%, negative = inhibition) at 10uM” value of the first is lower: -1.07% for the first, 15.2% for the second.

Going from OCCC1CN(Cc2cnc(-c3cccc4ccccc34)nc2)CCN1C1CCCCC1 (stereo not drawn) to Cc1ccccc1-c1ncc(CN2CCN(C3CCCCC3)C(CCO)C2)cn1 (stereo not drawn), the “hERG current change (%, negative = inhibition) at 10uM” value falls from -13.2% to -17.4%.

First: COc1ccc(-c2ncc(CN3CCN(CCC(C)C)C(CCO)C3)cn2)cc1 (stereo not drawn)
Second: CC(C)CN1CCN(Cc2cnc(-c3ccc(Cl)cc3)nc2)CC1CCO (stereo not drawn)
The “hERG current change (%, negative = inhibition) at 10uM” value of the first is higher: -43.4% for the first, -67.2% for the second.

Going from OCCC1CN(Cc2cnc(-c3ccc(Cl)cc3)nc2)CCN1C1CCCC1 (stereo not drawn) to OCCC1CN(Cc2cnc(-c3ccc(Cl)cc3)nc2)CCN1C1CCCCC1 (stereo not drawn), the “hERG current change (%, negative = inhibition) at 10uM” value falls from -73.5% to -73.6%.

Going from Cc1cccc(-c2ncc(CN3CCN(CC(C)C)C(CCO)C3)cn2)c1 (stereo not drawn) to Cc1cccc(-c2ncc(CN3CCN(C4CCCC4)C(CCO)C3)cn2)c1 (stereo not drawn), the “hERG current change (%, negative = inhibition) at 10uM” value rises from -47.9% to -46.7%.

First: Cc1ccccc1-c1ncc(CN2CCN(C3CCCC3)C(CCO)C2)cn1 (stereo not drawn)
Second: CCOC(=O)c1c2n(c3c(NCc4ccccc4)ncnc13)CCCC2
The “hERG current change (%, negative = inhibition) at 10uM” value of the first is higher: -25.8% for the first, -76.3% for the second.

Going from CC(C)(C)c1cc(-c2n[nH]c(=S)n2-c2ccc(Cl)cc2)n[nH]1 to Cc1cccc(-c2n[nH]c(=S)n2/N=C/c2ccco2)c1, the “hERG current change (%, negative = inhibition) at 10uM” value falls from 17.3% to 2.87%.

Going from CCCCCC1CCC(C(=O)N2CCOCC2)CC1 (stereo not drawn) to COc1ccccc1NS(=O)(=O)c1cc(NC(=O)C2CC2)ccc1N1CCOCC1, the “hERG current change (%, negative = inhibition) at 10uM” value rises from -2.44% to 45.4%.

Compared with O=C1COc2ccc(S(=O)(=O)CCC(=O)NC3CCCCC3)cc2N1, CN(CCCC1CCCC1)C(=O)CCc1nnc(-c2ccccc2)o1 is lower in “hERG current change (%, negative = inhibition) at 10uM” value: 11.8% for the first, -22.7% for the second.

Going from COC(=O)Cc1c(O)ccn(CCc2ccccc2)c1=O to COc1ccc(OCCC(=O)OCC(=O)NCCc2ccccc2)cc1, the “hERG current change (%, negative = inhibition) at 10uM” value falls from 51.2% to 6.65%.

Compared with CCCn1nc(C(=O)NCC2COc3ccccc3O2)c2ccccc2c1=O (stereo not drawn), Oc1ccc(CNCC2COc3ccccc3O2)cc1 (stereo not drawn) is higher in “hERG current change (%, negative = inhibition) at 10uM” value: -36.2% for the first, 4.89% for the second.

Going from CC(NC(=O)C1C(=O)N(CCO)C2(C)CC1c1ccccc1O2)c1ccccc1 (stereo not drawn) to COc1ccc(OCC(O)CN(C)C(=O)C(C)Oc2ccccc2)cc1 (stereo not drawn), the “hERG current change (%, negative = inhibition) at 10uM” value rises from -14.4% to 6.31%.

Compared with CC(=O)Nc1cccc(C(=O)Nc2ccccc2C(=O)O)c1, COc1ccccc1NS(=O)(=O)c1cc(NC(=O)C(C)(C)C)ccc1N1CCOCC1 is lower in “hERG current change (%, negative = inhibition) at 10uM” value: 7.39% for the first, -36.4% for the second.

Going from C=CCN(CC=C)c1nc2ccccc2nc1C(C#N)C(=O)OCCOC (stereo not drawn) to Cn1c(=O)[nH]c(=O)c2c1nc(Br)n2CCCCSc1nc2ccccc2o1, the “hERG current change (%, negative = inhibition) at 10uM” value falls from -29.8% to -55.6%.

First: O=S(=O)(Nc1ccc(N2CCOCC2)cc1)c1cc(Cl)ccc1Cl
Second: Br.N=C1c2ccccc2CN1c1ccc(N2CCOCC2)c(S(=O)(=O)Nc2ccc(Cl)cc2)c1
The “hERG current change (%, negative = inhibition) at 10uM” value of the first is higher: 4.1% for the first, -81% for the second.

Going from Br.COc1ccccc1NS(=O)(=O)c1cc(N2Cc3ccccc3C2=N)ccc1N1CCOCC1 to CCOC(=O)CSc1ncnc2c1sc1nc(N3CCOCC3)c3c(c12)CCCC3, the “hERG current change (%, negative = inhibition) at 10uM” value rises from -73.3% to 12.7%.

First: CCOC(=O)c1nc(C)sc1-c1ccnn1S(=O)(=O)c1ccccc1C(F)(F)F
Second: CCOC(=O)c1c(NCc2ccccc2)n[nH]c1C
The “hERG current change (%, negative = inhibition) at 10uM” value of the first is lower: -25.1% for the first, 5% for the second.

Compared with O=C1[C@@H]2C(Cc3ccc(O)cc3)NC3(C(=O)Nc4ccc(F)cc43)[C@@H]2C(=O)N1c1ccc(F)cc1 (stereo partly drawn), CC(O)C(=O)O.Cc1ccc(CN(CC(O)COc2cccc3[nH]cc(C)c23)C(C)(C)C)cc1 (stereo not drawn) is lower in “hERG current change (%, negative = inhibition) at 10uM” value: 10.1% for the first, -60.8% for the second.

Compared with CC(O)(C#CCN1CCCCC1)c1ccccc1 (stereo not drawn), Cn1c(=O)[nH]c(=O)c2c1nc(N1CCCCC1)n2CCSc1nc2ccccc2o1 is higher in “hERG current change (%, negative = inhibition) at 10uM” value: 1.9% for the first, 11.1% for the second.

First: Cc1c[nH]c2cccc(OCC(O)CNC(C)(C)C)c12.Cl (stereo not drawn)
Second: CCOC(=O)Cc1csc(NC(=O)c2ccco2)n1
The “hERG current change (%, negative = inhibition) at 10uM” value of the first is lower: -8.91% for the first, 0.229% for the second.

Compared with CCOC(=O)CSc1ncnc2c(C(=O)OCC)c3n(c12)CCC3, CCSc1ncnc2c(C#N)c3n(c12)CCCCC3 is higher in “hERG current change (%, negative = inhibition) at 10uM” value: -62.6% for the first, -23.8% for the second.

Going from Cn1c(=O)[nH]c(=O)c2c1nc(N1CCCCCC1)n2CCCSc1nc2ccccc2o1 to Cn1c(=O)[nH]c(=O)c2c1nc(N1CCCC1)n2CCCSc1nc2ccccc2o1, the “hERG current change (%, negative = inhibition) at 10uM” value rises from -38.3% to -25.4%.

Going from Cn1c(=O)[nH]c(=O)c2c1nc(Br)n2CCSc1nc2ccccc2o1 to Cn1c(=O)[nH]c(=O)c2c1nc(Br)n2CCCSc1nc2ccccc2o1, the “hERG current change (%, negative = inhibition) at 10uM” value falls from -1.02% to -66.8%.

O=C(/C=C/c1ccccc1[N+](=O)[O-])NCC1CCCO1 (stereo not drawn) was tested, and the “hERG current change (%, negative = inhibition) at 10uM” value was -3.47%.
